From PubChem BioAssay AID743361 (Molecular Libraries Program, Specialized Chemistry Center, …, 2014)
Unmarked numbers belong to inactive results. Active and inactive are the calls of the source. The rule behind the calls is not given here.

assay: Rhodamine 123 quenching counterscreen activity, dose response, counter-screen for mtPTP inhibitor project, biochemical, dry powder samples, uHTS hits, fluorescence (AID 743361); settings: Rhodamine 123 fluorescence quenching counterscreen, cell-free

SMILES	IC50
COc1ccc(NC(=O)c2cc(Cl)cc(Cl)c2OC)cc1	> 100 µM
O=C(Nc1cc(Cl)ccc1Cl)c1cc(-c2cccc(O)c2)on1	38.7 µM (active)
COc1ccc(Cl)cc1C(=O)Nc1cccc(CN2CCNCC2)c1	> 100 µM
COc1ccc(Cl)cc1C(=O)Nc1ccc(CCN2CCOCC2)cc1	> 100 µM
O=C(Nc1ccc(CN2CCCCC2)cc1)c1cc(OCc2ccccc2)ccc1Cl	76.2 µM (active)
O=C(Nc1ccc(Br)cc1)c1cc(C2CC2)on1	> 100 µM
COc1ccc(Cl)cc1C(=O)Nc1ccccc1	> 100 µM
CN1CCN(CCc2ccc(NS(=O)(=O)c3ccc(F)c(Cl)c3)cc2)CC1	> 100 µM
COc1cccc(-c2cc(C(=O)Nc3cc(Cl)ccc3C)no2)c1	> 100 µM
O=C(Nc1ccccc1OCc1ccccc1)c1cc(-c2cccc(O)c2)on1	> 100 µM
O=C(Nc1ccc(Cl)cc1)c1cc(-c2cccc(O)c2)on1	> 100 µM
O=C(Nc1ccccc1C(F)(F)F)c1cc(-c2ccccc2)on1	> 100 µM
COc1ccc(/C=C/C(=O)Nc2cccc(Cl)c2)cc1O	> 100 µM
CN1CCN(Cc2ccc(NS(=O)(=O)c3cc(Cl)cc(Cl)c3)cc2)CC1	> 100 µM
COc1ccc(Cl)c(C(=O)Nc2ccc(CN3CCN(C)CC3)cc2)c1	> 100 µM
CN1CCN(c2ccccc2NC(=O)c2ccc(OCc3ccccc3)cc2)CC1	> 100 µM

SMILES	IC50
O=S(=O)(Nc1ccc(CCN2CCCCC2)cc1)c1cccc(Cl)c1	> 100 µM
CC1CCN(CCCC(=O)c2ccc(Br)cc2)CC1	> 100 µM
CCN(CC)c1ccc(NC(=O)c2ccc(OC)c(Cl)c2)cc1	> 100 µM
COc1ccc(Cl)cc1C(=O)Nc1ccc(N(C)C)cc1	> 100 µM
COc1ccc(NC(=O)c2cc(-c3ccc(Cl)cc3)on2)cc1Cl	> 100 µM
COc1ccc(Cl)c(C(=O)Nc2ccc(CN3CCOCC3)cc2)c1	> 100 µM
Cc1ccc(NC(=O)c2cc(-c3cccc(O)c3)on2)cc1Cl	> 100 µM
COc1ccc(Cl)c(C(=O)Nc2ccc(CN3CCCCC3)cc2)c1	> 100 µM
O=C(Nc1cccc(Cl)c1)c1cc(-c2ccc(Cl)cc2)on1	> 100 µM
COc1ccc(Cl)cc1S(=O)(=O)Nc1ccc(CCN2CCN(C)CC2)cc1	> 100 µM
COc1ccc(Cl)cc1C(=O)Nc1ccc(N2CCN(C)CC2)cc1	> 100 µM
Cc1cc(NC(=O)c2ccc(-n3cnnc3)cc2)no1	> 100 µM
O=C(Nc1cccc(F)c1)c1cc(-c2cccc(O)c2)on1	> 100 µM
CN1CCN(c2ccc(NS(=O)(=O)c3cccc(Cl)c3)cc2)CC1	> 100 µM
O=S(=O)(Nc1ccc(CCN2CCCCC2)cc1)c1ccc(F)c(Cl)c1	> 100 µM
